Results published in PubChem BioAssay AID2315 (National Center for Advancing Translational Sciences (NCATS), 2010).
Values joined by “and” are separate entries in the source; they are usually repeats but may differ in a detail not shown here. Equal values may be shown once. The whole screen tested about 290,000 compounds, of which about 27,000 (9.3%) were called active. No stated cut-off is given here; in the data, active means inhibition mostly above about 28% (no sharp cut-off); inactive means mostly below about 43%. Only a selection was taken, and actives are over-represented in it overall.

experiment: A qHTS for Small Molecule Inhibitors of Shiga Toxin; conditions: Vero cells, Shiga toxin protein synthesis inhibition reporter; at 38.7 µM, stronger effect = higher value; further: 0% is about no effect

| SMILES | inhibition |
| --- | --- |
| COc1ccc(C)cc1NC(=O)Nc1ccccc1SC | -0.581% (inactive) |
| O=C(NCCS(=O)(=O)N1CCN(c2ccccc2F)CC1)c1ccc(Br)o1 | -0.576% (inactive) |
| CC(=O)c1cccc(NC(=O)C2CCN(C(=O)c3ccccc3Cl)CC2)c1 | -18.7% (inactive) |
| CCN(CC)CCNC(=O)CCCCCn1c(=O)[nH]c2cc(C(=O)OC)ccc2c1=O | 11.7% (inactive) |
| Cc1[nH][nH]c(=O)c1N=Nc1ccccc1 | -4.84% (inactive) |
| CCN(CC)CCN(C(=O)c1cc(Cl)sc1Cl)c1nc2cc3c(cc2s1)OCO3 | 6.7% (inactive) |
| CCOC(=O)N1CCC(NC(=O)CCc2ccccc2)CC1 | -1.93% (inactive) |
| C=CCOC(=O)C1=C(C)NC(C)=C(C(=O)OCC=C)C1c1cccs1 | 86.3% (active) |
| COc1ccc(S(=O)(=O)N2CCOCC2)cc1C(=O)NC1CCCCC1 | -17% (inactive) |
| O=c1[nH]c(SCc2ccccc2)nnc1-c1ccccc1 | 36.4% (active) |
| CSc1ccc(CCNC(=O)CS(=O)(=O)Cc2nc(-c3ccccc3F)oc2C)cc1 | -3.45% (inactive) |
| CCN1CCN(C(=O)C2CCN(S(=O)(=O)c3cc(Cl)ccc3Cl)CC2)CC1 | -5.92% (inactive) |
| COc1ccc(CN2CCCC(C(=O)c3ccc(Cl)cc3)C2)cc1Cn1cncn1 (configuration not stated) | -2.03% (inactive) |
| Cc1ccc(OCC(=O)Nn2cnc3ccccc32)cc1 | -4.5% (inactive) |
| Cc1ccc(CSCC2Nc3ccc(C(=O)N4CCN(c5ccc(F)cc5)CC4)cc3NC2=O)cc1 (configuration not stated) | 13.1% (inactive) |
| O=C(NCc1cccnc1)C12CC3CC(CC(C3)C1)C2 | 11.5% (inactive) |
| CCOc1ccc(N2C(=O)CC(N(CCc3ccc(OC)c(OC)c3)C(=S)Nc3ccccc3)C2=O)cc1 (configuration not stated) | 9.09% (inactive) |
| O=C(COC(=O)CCc1c[nH]c(=O)[nH]1)Nc1ccccc1Cl | -3.38% (inactive) |
| Cc1nn2c(=O)cc(COC(=O)c3ccc(NC(=O)C(C)(C)C)cc3)nc2s1 | 35.5% (inactive) |
| Cc1ccc(CCN2CC(C(=O)NCCc3ccccc3)CC2=O)cc1 (configuration not stated) | 16.6% (inactive) |
| COC(=O)c1sccc1N/N=C(\C)c1ccc(F)c(Cl)c1 | -5.96% (inactive) |
| O=C(Nc1ccc(Cl)cn1)c1cnn2cccnc12 | 85.1% (active) |
| NS(=O)(=O)c1ccc(Nc2nc(-c3ccccc3)cs2)cc1 | 17.7% (inactive) |

| SMILES | inhibition |
| --- | --- |
| COc1ccccc1CCNC(=O)C1CCN(C(=O)/C=C/c2ccccc2)CC1 | 39.9% (inactive) |
| C=CCN(c1ccc(C(=O)Nc2cc(C)cc(C)c2)cc1)S(C)(=O)=O | 1.49% (inactive) |
| N#Cc1c(NC(=O)C2CC(Cl)=CCC2C(=O)O)sc2c1CCCCC2 (configuration not stated) | 18.3% (inactive) |
| Cc1nnc(C)n1/N=C/c1ccc(C(C)C)cc1 | -9.61% (inactive) |
| COc1ccc(C2=NOC3(CC(=O)N(c4ccc(C)cc4)C3=O)C2)cc1 (configuration not stated) | 36.5% (inactive) |
| COC(=O)c1nc(NC(=O)c2ccc(C(C)(C)C)cc2)n[nH]1 | 10.9% (inactive) |
| NS(=O)(=O)c1ccc(N=Nc2c(O)[nH]c3ccc(Br)cc23)cc1 | 58.5% (inactive) |
| CCc1cccc(NC(=O)C2CCCN(S(=O)(=O)c3ccc4[nH]c(=O)ccc4c3)C2)c1 (configuration not stated) | -5.44% (inactive) |
| O=C(Cn1cc(C(=O)C2CC2)c2ccccc21)Nc1ccccc1Cl | -2.68% (inactive) |
| CN(C)CCCNC(=O)c1cc(C(=O)Cc2ccc(Cl)cc2)c[nH]1 | -5.52% (inactive) |
| O=S(=O)(Cc1nnnn1-c1ccccc1)c1ccccc1 | -12.2% (inactive) |
| Cc1nonc1C(=O)N/N=C/c1ccc(O)cc1 | 72.1% (active) |
| COCCNc1nc(N)c([N+](=O)[O-])c(N2CCCCCC2)n1 | 6.83% (inactive) |
| O=C(NC(Cc1ccccc1)C(=O)O)/C(=C\c1ccccc1)NC(=O)c1ccco1 (configuration not stated) | -11.9% (inactive) |
| CC(NC(=O)Nc1cccc([N+](=O)[O-])c1)c1ccc2c(c1)OCO2 (configuration not stated) | 6.02% (inactive) |
| COc1cccc(C(=O)Nc2nc3ccc(S(C)(=O)=O)cc3s2)c1 | 92.7% (active) |
| O=C(NCc1cccc(Cl)c1)C1CCN(c2nnc(N3CCCC3=O)s2)CC1 | -4.8% (inactive) |
| COc1ccc(-c2ccc(C3C4C=CCCC4(C)C(=O)N3Cc3ccccc3)c(F)c2)cc1OC (configuration not stated) | -1.56% (inactive) |
| CC(C)(C)OC(=O)CNC(=O)c1[nH]cnc1C(=O)N[C@@H](Cc1ccccc1)C(=O)OCc1ccccc1 | 7.26% (inactive) |
| Cc1nc2ccc(C(=O)N/N=C/c3ccc(O)cc3)cc2[nH]1 | 22.1% (inactive) |
| Cc1ccc(C(=O)COC(=O)CCN2C(=O)C3C4CCC(C4)C3C2=O)cc1C (configuration not stated) | 34.8% (inactive) |
| CCN1C(=NCCc2cccnc2)N[C@@H](c2ccccc2)C(C(=O)OC)=C1C | -1.87% (inactive) and -4.64% (inactive) |
| Cc1occc(=O)c1OCc1c(Cl)cccc1Cl | -6.59% (inactive) |

| SMILES | inhibition |
| --- | --- |
| CCc1ccc(NC(=O)c2ccc(Cn3cc([N+](=O)[O-])cn3)cc2)cc1 | 51.8% (inactive) |
| O=C1N=C(N2CCc3ccccc3C2)S/C1=C\c1ccc(O)cc1 | 33% (inactive) |
| NC(=O)Cn1cc(/C=N\NS(=O)(=O)c2ccccc2)c2ccccc21 | -5.18% (inactive) |
| C=CCNc1ncnc2ccc(Br)cc12 | -28.8% (inactive) |
| COC(=O)/C(NC(C)=O)=C(\C)c1ccc(Cl)cc1 | -4.26% (inactive) |
| C/C(=N/NC(=O)c1ccn(C)n1)c1ccncc1 | 81.2% (active) |
| CC(C)(C)NC(=O)NC(=O)COC(=O)Cc1ccc(Cl)cc1Cl | 16.6% (inactive) |
| O=C(Nc1nnc(C2CC2)s1)c1cc(Cl)sc1Cl | 48% (active) |
| COc1cccc(C(=O)Nc2ccc(N3CCCC3)cc2)c1 | 47.9% (active) |
| O=C(NCc1ccccn1)c1cc(-c2ccccc2Cl)on1 | 162% (active) |
| Cc1nc2ccc(C(=O)N3CCN(c4ccccc4)CC3)cc2s1 | 11.9% (inactive) |
| COc1cc(NC(=O)c2cccnc2SC)cc(OC)c1 | 10.8% (inactive) |
| CCOC(=O)c1c(NC(=S)NC(=O)/C=C/c2cccs2)sc(C)c1C | -10.9% (inactive) |
| COc1cc(-c2cc(C(=O)OCC(=O)Nc3ccc4c(c3)OCO4)c3ccccc3n2)cc(OC)c1OC | 3.34% (inactive) |
| Cc1ccc(NC(=O)CN2C(=O)NC(C)(c3ccc(Cl)cc3)C2=O)c(Br)c1 (configuration not stated) | -4.27% (inactive) |
| Cc1ccccc1NC(=O)Cn1cc(C(=O)C2CC2)c2ccccc21 | 14.9% (inactive) |
| O=C(NNC(=O)c1ccco1)Nc1ccccc1 | 8.84% (inactive) |
| O=C1N/C(=C/c2cccn2-c2ccccc2)C(=O)N1c1cccc(Cl)c1 | 60.1% (active) |
| O=C(Nc1ccccc1)c1ccc2c(c1)OCCCO2 | 58.6% (active) |
| Cc1ccc(Cn2cc(C(=O)NN)c(=O)c3ccc(F)cc32)cc1 | -5.32% (inactive) |
| COc1ccc(NC(=O)CSc2nc(C)cs2)cc1 | 66.4% (active) |
| COc1ccc(CNC(=O)C(=O)NCC2OCCN2C(=O)c2ccc(OC)cc2)cc1 (configuration not stated) | -30.4% (inactive) |
| Cc1onc(C(=O)NCc2ccc(F)cc2)c1[N+](=O)[O-] | 15.4% (inactive) |

| SMILES | inhibition |
| --- | --- |
| CN=C1C=C/C(=N/N=c2\ccn(O)cc2C)C=C1C | 20.1% (active) |
| COc1cccc2cc(C(N)=O)/c(=N\NC(=O)c3ccccc3)oc12 | 97% (active) |
| Cc1cc(Cl)c(S(=O)(=O)NCC2CCCO2)cc1OCC(N)=O (configuration not stated) | -1.08% (inactive) |
| COc1ccc(NS(=O)(=O)c2cc(C(=O)Nc3ccccc3C(=O)O)ccc2C)cc1 | -9.69% (inactive) |
| O=C(NC(=S)Nc1cccc(-c2ccc(CO)o2)c1)c1cccs1 | 127% (active) |
| CC1C(=O)N(Cc2ccccc2)c2ccccc2N1C(=O)c1ccccc1 (configuration not stated) | 2.9% (inactive) |
| CC(=O)c1ccc(NC(=O)c2sc3nc4n(c(=O)c3c2C)CCCCC4)cc1 | 81.1% (active) |
| Cn1c(=O)c2ccccc2n(CC(=O)Nc2ccc3c(c2)OCCO3)c1=O | -7.05% (inactive) |
| CS(=O)(=O)c1ccc(Cl)c(NC(=O)Nc2ccccc2)c1 | 38.5% (inactive) |
| CC(C)CC(O)C1CCN(C(=O)CCc2nnc(-c3ccc4c(c3)OCO4)o2)CC1 (configuration not stated) | -6.93% (inactive) |
| CCOc1ccc(CCNC(=O)Nc2ccccc2)cc1OCC | 7.13% (inactive) |
| CC(=O)Cn1ncc(N2CCOCC2)c(Br)c1=O | -5.02% (inactive) |
| COc1ccc(COC(=O)N/N=C(\C)CC(=O)Nc2ccc(Cl)cc2)cc1 | -3.95% (inactive) |
| CC(=O)N1c2ccc(S(=O)(=O)N3CCCC(C(=O)NCc4ccc(Cl)cc4)C3)cc2CC1C (configuration not stated) | 8.69% (inactive) |
| O=C(CCc1ccccc1)Nc1cccc(-c2nnc(-c3ccco3)o2)c1 | 19.4% (inactive) |
| COc1ccc(NC(=O)CS(=O)(=O)c2ccccc2)cc1 | 28.2% (active) |
| Nc1ncc(CN2CCCC(C(=O)Nc3ccc(-c4ccco4)cc3)C2)cn1 (configuration not stated) | 1.36% (inactive) |
| COc1cccc(N(CC(=O)NC2CCCC2)C(=O)Cn2nnc(-c3ccc(C)o3)n2)c1 | 5.05% (inactive) |
| Cc1cc(-n2nc(C)cc2C)n2ncc(-c3ccccc3)c2n1 | 63.4% (active) |
| O=C(O)Cn1c(Cc2ccccc2)nc2ccccc21 | -5.35% (inactive) |
| COc1ccc(N(Cc2ccc(N(C)C)cc2)C(=O)c2ccc(S(C)(=O)=O)cc2)cc1 | -10.5% (inactive) |
| Cc1[nH]c2ccccc2c1C(=O)CN1CCCC(C)C1 (configuration not stated) | -6.74% (inactive) |
| Cc1ccc(-n2c(C)cc(/C=N/Nc3ccc([N+](=O)[O-])cn3)c2C)c(C)c1 | 50.3% (inactive) |
